Source: PubChem (National Center for Advancing Translational Sciences (NCATS))
Only some compounds are listed: those with a hit (about 5.6% of all), similar ones and a draw of the others.
PKM2 act: qHTS Assay for Activators of Human Muscle isoform 2 Pyruvate Kinase; actives 0.34% (n = 260,000); Potency, µM (series often up to 57.5 µM), for inactives: at the highest dose activation, hits mostly activators; purified PKM2, Kinase-Glo ATP luminescence, activation; response scale: 0% is enzyme alone, no compound; Pyruvate kinase PKM (Homo sapiens), P14618; also: potency is read from the fitted curve at half-maximal effect; nearly all actives have a fitted effect of over 55% in size
Target sequence (P14618 whole entry, looked up, canonical isoform): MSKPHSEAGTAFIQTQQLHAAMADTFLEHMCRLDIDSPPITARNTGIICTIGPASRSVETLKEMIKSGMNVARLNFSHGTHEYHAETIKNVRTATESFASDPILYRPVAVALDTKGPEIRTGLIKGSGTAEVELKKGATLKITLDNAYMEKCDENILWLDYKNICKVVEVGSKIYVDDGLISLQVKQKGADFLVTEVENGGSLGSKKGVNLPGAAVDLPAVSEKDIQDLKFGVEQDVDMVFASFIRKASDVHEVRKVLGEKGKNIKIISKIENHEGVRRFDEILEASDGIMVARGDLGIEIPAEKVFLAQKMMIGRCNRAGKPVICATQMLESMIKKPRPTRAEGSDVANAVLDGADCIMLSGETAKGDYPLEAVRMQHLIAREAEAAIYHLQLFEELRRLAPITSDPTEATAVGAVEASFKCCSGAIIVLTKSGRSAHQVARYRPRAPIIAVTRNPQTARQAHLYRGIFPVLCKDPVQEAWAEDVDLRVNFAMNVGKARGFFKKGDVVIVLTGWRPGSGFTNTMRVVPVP
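Purified hPK-M2 (>95%) run at intermediate activity with 0.1 mM ADP and 0.5 mM PEP in 50 mM imidazole pH 7.2, KCl, MgCl2; 1 h room temperature. ATP formed read by Kinase-Glo luminescence; normalized to uninhibited and no-enzyme controls.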
CtBP-E1A blk: qHTS Assay for Inhibitors of the CtBP/E1A Interaction; CtBP / adenovirus E1A interaction (AlphaScreen); AlphaScreen GST-E1A/His-CtBP binding, 1536-well; hits give low values; activity change, % (no concentration beside the values); actives 0.49% (n = 340,000); AID 651724, 2012; in the data active = activity change below about -65%; inconclusive = mostly about -30% to -63%
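Steps: dispense buffer (Tris pH 8.0, NaCl 300 mM, TCEP 1 mM, BSA, Tween 20); add 5X protein mix (GST-E1A, His-CtBP, 125 nM each); pin 23 nL compound; 2 h at 37 °C, dark; add 5X beads (50 ug/mL); 1 h; read.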
RORgamma inh: qHTS for inhibitors of ROR gamma transcriptional activity. Nuclear receptor ROR-gamma (Mus musculus), P51450. Drosophila S2 Gal4-RORgamma UAS-luciferase reporter, 20 h. Potency, µM (series often up to 53.6 µM), without a hit: at the top dose activity change, negative = inhibition, actives largely listed as inhibitors. AID 2551, 2010. actives 5.4% (n = 310,000); also: potency is read from the fitted curve at half-maximal effect; nearly all actives have a fitted effect of over 60% in size
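A Gal4/UAS one-hybrid system in insect cells: metallothionein-promoter Gal4–ROR gamma fusion plus Photinus luciferase reporter. Copper sulfate 700 uM final, 20 hr ambient incubation, luminescent detection after 10 min with reagent.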
Gal4-VP16 FLuc: VP16 counterscreen qHTS for inhibitors of ROR gamma transcriptional activity | Potency, µM (series often up to 53.6 µM), without a hit: top-dose activity, negative = inhibition, most hits filed as inhibitors | Drosophila S2 Gal4-VP16 UAS-luciferase, luminescence, 20 h | actives 3.5% (n = 310,000) | AID 2546, 2010;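 also: Gal4-VP16 expression switched on by copper sulfate through the metallothionein promoter; potency is read from the fitted curve at half-maximal effect; nearly all actives have a fitted effect of over 50% in size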
Six1-Eya2 blk: qHTS Assay for Inhibitors of the Six1/Eya2 Interaction; Homeobox protein SIX1 (Homo sapiens) + Protein phosphatase EYA2 (Homo sapiens), …; AlphaScreen GST-Six1/His-Eya2 binding, biochemical; hits give low values; activity change, % (no concentration beside the values); actives 0.56% (n = 360,000); AID 651725, 2012; in the data active = activity change below about -65%; inconclusive = mostly about -30% to -63%
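Six1/Eya2 binding was read as AlphaScreen signal after compounds were pinned into GST-Six1 plus His-tagged Eya2 (5X stock 250/500 nM) in pH 8.0 Tris/NaCl/TCEP buffer, beads added, then incubated 1 h, 37 C, dark.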
Numbers without * were called inactive; [ ] = another dose, or the depositor's remark. Unless noted, calls follow the shape of the dose curve; as a rule, active = well fitted curve in the direction sought with a large enough effect; inconclusive = small, poorly fitted or top-dose-only effect, or another doubt; inactive = no such curve, though single readings can be large; an effect the other way counts as inactive or inconclusive. % is scaled to controls: 0 for no effect and ±100 for the full control effect.

`CC/C(CC(c1ccccc1)c1c(O)c2ccccc2oc1=O)=N\NC(N)=S` (configuration not stated) gave PKM2 act 6%, CtBP-E1A blk -2, RORgamma inh 10µM*, Gal4-VP16 FLuc inconclusive and Six1-Eya2 blk -8.
`CCCCC(=O)N/N=C/c1c(O)n(CCc2ccccc2)c(=O)[nH]c1=O` gave PKM2 act -3%, CtBP-E1A blk inconclusive, RORgamma inh 10µM*, Gal4-VP16 FLuc -10% and Six1-Eya2 blk inconclusive.
Screening CC/C=C\C/C=C\C/C=C\C/C=C\C/C=C\CCCC(=O)NC(C)C(=O)O (configuration not stated) returned RORgamma inh 3% and Gal4-VP16 FLuc 3%.
CN(CCc1ccc(Cl)c(Cl)c1)[C@H]1CCCC[C@H]1N1CCCC1 was read as RORgamma inh -26% and Gal4-VP16 FLuc 5%.
`Cc1nn(Cc2ccccc2)c2c1C(c1ccco1)C(C#N)=C(N)O2` (configuration not stated) gave PKM2 act inconclusive, CtBP-E1A blk 0, RORgamma inh 7.1µM*, Gal4-VP16 FLuc -17% and Six1-Eya2 blk -5.
`CCOP(=S)(OCC)Oc1cc(C)nc(N(CC)CC)n1` gave RORgamma inh 0% and Gal4-VP16 FLuc 0%.
For COC(=O)[C@@H]1[C@@H](O)[C@@]2(O)c3c(OC)cc(OC)cc3O[C@@]2(c2ccc(OC)cc2)[C@H]1c1ccccc1 the results were RORgamma inh 0.4µM* and Gal4-VP16 FLuc 0.1µM*.
`O=C(CCCc1nc(-c2ccc(Cl)cc2)no1)NCC1CCCO1` (configuration not stated) gave CtBP-E1A blk 0, RORgamma inh 4%, Gal4-VP16 FLuc 13µM* and Six1-Eya2 blk -21.
`Nn1c(COc2ccc(Cl)cc2)n[nH]c1=S` gave PKM2 act inconclusive, CtBP-E1A blk -1, RORgamma inh inconclusive, Gal4-VP16 FLuc 6% and Six1-Eya2 blk -5.
`CCCSC(=O)Cl` gave RORgamma inh 15% and Gal4-VP16 FLuc 3%.
Cn1nc(OC(=O)Nc2ccc(Cl)cc2)cc1C(F)(F)F was read as PKM2 act 1%, RORgamma inh inconclusive and Gal4-VP16 FLuc 16%.
Screening CC(=O)OC1CC(OC2C(O)CC(OC3C(O)CC(OC4CCC5(C)C(CCC6C5CC(O)C5(C)C(C7=CC(=O)OC7)CCC65O)C4)OC3C)OC2C)OC(C)C1OC1OC(CO)C(O)C(O)C1O (configuration not stated) returned CtBP-E1A blk 6, RORgamma inh -18%, Gal4-VP16 FLuc inconclusive and Six1-Eya2 blk -4.
For COC(=O)[C@H]1C(=O)c2ccccc2O[C@@](C(=O)OC)(c2ccccc2)[C@@H]1c1ccccc1 the results were RORgamma inh 22%[10 µM] and Gal4-VP16 FLuc 4%[10 µM].
For O=C(CCN1CCOCC1)Nc1ccc(Br)cc1C(=O)c1ccccc1 the results were PKM2 act -6%, CtBP-E1A blk -85*, RORgamma inh -6%, Gal4-VP16 FLuc -3% and Six1-Eya2 blk -74*.
Screening CN1CSC(=S)N(C)C1 returned PKM2 act -26%, CtBP-E1A blk -2, RORgamma inh 10µM*, Gal4-VP16 FLuc 11µM* and Six1-Eya2 blk 6.
Screening O=C(CCCCCn1c(=S)[nH]c2ccccc2c1=O)N1CCC2(CC1)OCCO2 returned PKM2 act 3%, CtBP-E1A blk 3, RORgamma inh 10µM*, Gal4-VP16 FLuc inconclusive and Six1-Eya2 blk 0.
For NCCc1c[nH]c2ccc(O)cc12 the results were RORgamma inh 3% and Gal4-VP16 FLuc 11%.
Screening CC(C)OCCCNC(=O)c1c(N)n(Cc2cccs2)c2nc3ccccc3nc12 returned PKM2 act 18%, CtBP-E1A blk 41, RORgamma inh inconclusive, Gal4-VP16 FLuc 16µM* and Six1-Eya2 blk 63.
c1ccc(Cn2ccnc2)cc1 was read as PKM2 act -2%, CtBP-E1A blk 23, RORgamma inh 6%, Gal4-VP16 FLuc 0% and Six1-Eya2 blk 1.
For OC(c1cccc(Cl)c1)(c1cccc(Cl)c1)C1CN2CCC1CC2 (configuration not stated) the results were PKM2 act -6%, CtBP-E1A blk 6, RORgamma inh 6.3µM*, Gal4-VP16 FLuc 11µM* and Six1-Eya2 blk 4.
Screening CNc1ccc2nc3ccccc3[n+](C)c2c1 returned RORgamma inh -41%, Gal4-VP16 FLuc -16% and Six1-Eya2 blk -75*.
Cn1c(O)c(C2=NN(C(=O)CCl)C(c3ccccc3)C2)c(=O)n(C)c1=O (configuration not stated) was read as PKM2 act 0%, RORgamma inh inconclusive, Gal4-VP16 FLuc 18µM* and Six1-Eya2 blk -22.
`CCn1ccnc1CN1CCCC(C(=O)c2cc(F)ccc2OC)C1` (configuration not stated) gave PKM2 act 8%, CtBP-E1A blk 2, RORgamma inh 2µM*, Gal4-VP16 FLuc 16µM* and Six1-Eya2 blk 5.
For CCC(=O)N1N=C(c2c(O)n(C)c(=O)n(C)c2=O)CC1c1ccccc1 (configuration not stated) the results were PKM2 act -2%, RORgamma inh 11µM*, Gal4-VP16 FLuc -10% and Six1-Eya2 blk 3.
For CCc1ccc(N2C(=O)NC(=O)/C(=C\c3cccn3CCOc3ccc(C(C)C)cc3)C2=O)cc1 the results were PKM2 act 25%, CtBP-E1A blk -2, RORgamma inh -22%, Gal4-VP16 FLuc 0.4µM* and Six1-Eya2 blk -8.
For CC1Oc2cc3c(-c4c(O)cc(O)c5c(O)c6c(cc45)OC(C)C(C)C6=O)c(O)cc(O)c3c(O)c2C(=O)C1C (configuration not stated) the results were PKM2 act 2%, CtBP-E1A blk -18, RORgamma inh 4µM*, Gal4-VP16 FLuc inconclusive and Six1-Eya2 blk -26.
Screening C[n+]1c2cc(N)ccc2cc2ccc(N)cc21 returned CtBP-E1A blk inconclusive, RORgamma inh inconclusive, Gal4-VP16 FLuc 7.1µM* and Six1-Eya2 blk inconclusive.
For CC(=NCCO)c1c(O)n(C2CCCCC2)c(=O)[nH]c1=O the results were PKM2 act -1%, CtBP-E1A blk 1, RORgamma inh 18%, Gal4-VP16 FLuc -17% and Six1-Eya2 blk 0.
